According to ChEMBL document CHEMBL4513216, “Probing the Open Global Health Chemical Diversity Library for Multistage-Active Starting Points for Next-Generation Antimalarials” (ACS Infect Dis, 2020):
Out of some 69,000 compounds screened, about 8,600 (12%) showed an effect of 50% or more. What follows is part of a selection rich in strong results, with near analogues and random picks from the rest.

Test system: Plasmodium berghei
Test: Screen against P. berghei liver stage (PbLuc), transformed with Luciferase, at 10uM
Type: functional, HepG2
Settings: tested at 10 uM

Going from Cn1nc(C2CCN(C(=O)c3cccs3)CC2)c2cccnc21 to CC(C)Cc1noc(CN2CCN(C(=O)c3cccs3)CC2)n1, the INHIBITION falls from 47.2% to 0.891%.

First: CCc1nc(CS(=O)(=O)Cc2noc(C3CC3)n2)cs1
Second: COCCN(Cc1noc(-c2ccc(OC)cc2)n1)C1CC1
The INHIBITION of the first is higher: 34% for the first, 15.5% for the second.

Compared with CC(C)=CCN1CCN(C(=O)C2CC2)CC1, CC(=O)N1CCN(C(=O)C(C)OCC(F)(F)F)CC1 (stereo not drawn) is lower in INHIBITION: 21.5% for the first, -22.8% for the second.

Compared with CC(C)COCC1CN(Cc2ccsc2)Cc2ncn(C)c21 (stereo not drawn), Cn1nnc2c1C(COCc1cccnc1)CN(Cc1ccoc1)C2 (stereo not drawn) is higher in INHIBITION: 16.4% for the first, 29.4% for the second.

Compared with Cc1nc(C)c(CNCC2(COc3cccnc3)C[C@@H](O)[C@@H](O)C2)s1 (stereo partly drawn), COc1cccc(OCCc2nnc(NC(C)=O)s2)c1 is lower in INHIBITION: 33.6% for the first, -8.9% for the second.

Going from Cc1noc(CCCC(=O)N2CCCC2c2ccsc2)n1 (stereo not drawn) to Cc1nc(C2CCCN2CC(=O)N2CCc3ccccc32)no1 (stereo not drawn), the INHIBITION rises from 0.914% to 46.2%.

Going from Cc1cccc2c1NC1(CCCC1)NC2=O to Cc1ccc(C(=O)N2CC[C@@]3(O)CCCC[C@H]3C2)cc1, the INHIBITION rises from 45.2% to 56.3%.

Compared with COC(=O)C1CCN(C(=O)Cn2ccc(-c3ccc(F)cc3)n2)CC1, N[C@H]1CN(C(=O)CCCc2ccc(F)cc2)C[C@@H]1C1CC1 is higher in INHIBITION: -36.4% for the first, 25.1% for the second.

Going from O=C1[C@@H]2CC[C@@H](CN(C3CSCCSC3)C2)N1Cc1cscn1 to CCc1cc(CN2C[C@@H]3CC[C@H]2CN(C2Cc4ccccc4C2)C3)on1, the INHIBITION rises from -14.9% to 57.1%.

Going from CC(C)c1cc(N2CCC[C@H](N)C2)n2nccc2n1 to COC1CCN(c2cc(C(C)C)nc3ccnn23)C1 (stereo not drawn), the INHIBITION falls from 13% to 7.6%.

First: CC(C)c1cc(N2CCSCC2)n2nccc2n1
Second: CC(C)c1cc(N2CCC(N(C)C)C2)n2nccc2n1 (stereo not drawn)
The INHIBITION of the first is lower: -6.03% for the first, 53.9% for the second.

First: Cc1cc(N2CCCC(N(C)C)C2)n2nc(C)cc2n1 (stereo not drawn)
Second: Cc1cc(N2CCCC(N(C)C)C2)n2nccc2n1 (stereo not drawn)
The INHIBITION of the first is lower: -1.16% for the first, 55.4% for the second.

First: Cc1nn2c(N3CCCC(C#N)C3)cc(-c3ccccc3)nc2c1C (stereo not drawn)
Second: Cc1nn2c(N3CCC(O)C3)cc(-c3ccccc3)nc2c1C (stereo not drawn)
The INHIBITION of the first is lower: 19.5% for the first, 38.5% for the second.

First: Cc1cc2nc(C(C)C)cc(N3CCC(N(C)C)C3)n2n1 (stereo not drawn)
Second: Cc1cc2nc(C(C)C)cc(N3CCC(O)CC3)n2n1
The INHIBITION of the first is higher: 17.7% for the first, 11.3% for the second.

Compared with CC(C)c1cc(N2CCC(C(C)N3CCCC3)CC2)n2nccc2n1 (stereo not drawn), CC(C)c1cc(N2CCC(NS(C)(=O)=O)CC2)n2nccc2n1 is lower in INHIBITION: 73% for the first, 61.2% for the second.

Compared with CN(C)C1CCN(c2cc(-c3ccccc3)nc3ccnn23)C1 (stereo not drawn), CN(C)c1no[n+]([O-])c1-c1ccccc1 is lower in INHIBITION: 74.9% for the first, -3.19% for the second.

First: O=C1COc2ccc(C(=O)NS(=O)(=O)c3cc(F)ccc3F)cc2N1
Second: CC(NC(=O)NCc1ccoc1)c1ccc2c(c1)CC(=O)N2 (stereo not drawn)
The INHIBITION of the first is higher: 33.3% for the first, -55.4% for the second.

First: CCc1cc(NC(=O)C2CCCN(C(=O)c3ccncc3)C2)[nH]n1 (stereo not drawn)
Second: Cn1ccc2cc(C(=O)N3CC[C@@]4(O)CCCC[C@H]4C3)ccc21
The INHIBITION of the first is higher: 8.86% for the first, -4.87% for the second.

Going from O=C(Cc1csc(-c2cccc(Cl)c2)n1)NCc1cccc(C(=O)O)c1 to COc1ccccc1-c1ccc(NCc2cn3c(n2)SCC3)nn1, the INHIBITION falls from 34.5% to 9%.

Compared with COCCN(CCOC)C(=O)c1c[nH]nc1-c1cccc(F)c1, COCCN(C)C(C(=O)O)c1ccc(F)c(C)c1 (stereo not drawn) is higher in INHIBITION: -3.24% for the first, 14% for the second.

Going from Cc1nc(-c2ccc(Cl)s2)sc1C(=O)NCCCC(N)=O to CC(C)CCCNC(=O)Nc1ccc(C(N)=O)c(Cl)c1, the INHIBITION rises from -102.2% to -49.5%.

First: CCN1CC(COC(=O)c2cc(Br)ccc2F)CC1=O (stereo not drawn)
Second: CCN1CC2(CCC1=O)CCN(CCOc1ccc(F)cc1)CC2
The INHIBITION of the first is lower: 8.4% for the first, 10.1% for the second.

First: CC(C)C1CCCN1CC(=O)NCc1ccc(OCC(N)=O)cc1 (stereo not drawn)
Second: COc1ccc(CC(=O)N2Cc3nccn3CC(CN(C)C)C2)cc1 (stereo not drawn)
The INHIBITION of the first is higher: 12.8% for the first, 6.72% for the second.

Compared with CC(C)c1cc(N2CCC(NS(C)(=O)=O)C2)nc(C(C)C)n1 (stereo not drawn), CC(C)c1cc(NC(CO)CO)n2nccc2n1 is lower in INHIBITION: 49.6% for the first, 33.2% for the second.

First: CC(=O)N1CCCN(C(=O)CCc2c(C)nc3ccnn3c2C)CC1
Second: CCOc1ccnc(N2CCCN(C(=O)c3cc[nH]c3C)CC2)n1
The INHIBITION of the first is higher: 10% for the first, -7.31% for the second.

Going from O=C(Nc1ccccc1)c1ccc2c(c1)C1(CCCCC1)CN2 to CC(=O)c1ccc(NC(=O)c2ccc3c(c2)C2(CCCCC2)CN3)cc1, the INHIBITION falls from 90.1% to 64.7%.

First: CN(C)C(=O)N1CCC2(CC1)CNc1ccc(F)cc12
Second: CC(=O)N1CCC2(CC1)CNc1ccc(F)cc12
The INHIBITION of the first is higher: 49.1% for the first, 36.2% for the second.

Going from O=C(Nc1ccccc1)C1=NOC2(CCCNC2)C1 (stereo not drawn) to COCCn1cncc1CN1CCC(C(C)=O)(c2ccccc2)CC1, the INHIBITION rises from -4.02% to 50.7%.

Compared with CNC(=O)N1CCC2(CC1)CNc1ccc(F)cc12, Cc1ccc(C(=O)N2CC[C@@]3(O)CCN(C(=O)N(C)C)C[C@H]3C2)cc1Cl is higher in INHIBITION: 10.5% for the first, 62.8% for the second.

Compared with CCOCC1CN(S(=O)(=O)c2ccccc2)Cc2nccn2C1 (stereo not drawn), O=C1NC(c2ccccc2)=N[C@@]12CC[C@@H]1CN(S(=O)(=O)C3CC3)C[C@@H]12 is higher in INHIBITION: 34% for the first, 76.4% for the second.

Compared with COC(C)(C)C(=O)N1CCC(c2cc(CN(C)C)n(C)n2)CC1, CN(Cc1ccncc1)C(=O)[C@H]1CSCN1C(=O)OC(C)(C)C is higher in INHIBITION: -42.1% for the first, -12.1% for the second.

Compared with CN(CC(N)=O)C(=O)c1cc(Cl)c(Cl)n1C, CCC(CC)C(O)CNC(=O)Nc1cc(C)nn1C (stereo not drawn) is higher in INHIBITION: 8.4% for the first, 11.6% for the second.

Compared with CC(C)Cc1nc(CN2CCC(NC(=O)c3cccs3)CC2)no1, CC(C)Cc1noc(CN2CCC(NC(=O)c3cccs3)CC2)n1 is higher in INHIBITION: 24.2% for the first, 53.5% for the second.

Going from Cc1ccc(C(=O)NC2CCN(Cc3noc(C(C)C)n3)CC2)s1 to Cc1ccc(C(=O)NC2CCN(Cc3noc(CC(C)C)n3)CC2)s1, the INHIBITION rises from 7.44% to 71.8%.

Going from Cc1ccc(C(=O)NC2CCN(Cc3nc(CC(C)C)no3)CC2)s1 to CCOc1cccc(CNC2CCCN(Cc3noc(C)n3)C2)c1 (stereo not drawn), the INHIBITION rises from 18.6% to 47%.

Going from CCc1c(C)nc2n(c1=O)CC(C(=O)Nc1ccccc1C)CS2 (stereo not drawn) to CC(C)NC(=O)C1CCN(c2snc3ccccc23)CC1, the INHIBITION falls from 42.4% to -15.5%.

Compared with COc1no[n+]([O-])c1-c1ccccc1, CCOc1no[n+]([O-])c1-c1ccccc1 is lower in INHIBITION: 63.5% for the first, 36.9% for the second.

Compared with Cc1[nH]ncc1C(=O)N(CC(C)C)CC(O)c1ccc(F)cc1 (stereo not drawn), CC(C)CN(CC(O)c1ccc(F)cc1)C(=O)c1cnsn1 (stereo not drawn) is lower in INHIBITION: -12.1% for the first, -24.9% for the second.

Compared with COc1ccc(C(=O)N2CC[C@@]3(O)CCCC[C@H]3C2)cc1OC, CN(C)C(=O)N1CC[C@]2(O)CCN(C(=O)c3ccc(C#N)nc3)C[C@@H]2C1 is lower in INHIBITION: 44.3% for the first, 42.4% for the second.

Going from Cc1ncc(C(=O)N2CC[C@@]3(O)CCN(C(=O)N(C)C)C[C@H]3C2)cn1 to CN(C)C(=O)N1CCOCC2(CCN(c3ncccn3)C2)C1 (stereo not drawn), the INHIBITION falls from 37.8% to -5.29%.

Going from COc1cccc(CN2CCOC(c3cnccn3)C2)c1F (stereo not drawn) to COCCn1cncc1Cn1ncc2ccccc2c1=O, the INHIBITION rises from -18.9% to 13%.

Compared with O=C(N1CCOCC1)[C@@]12CCO[C@@H]1CCN(C1CCCC1)C2, O=C(Nc1cnc2n1CCCC2)C1CCNCC1 is higher in INHIBITION: 8.67% for the first, 18.7% for the second.

Compared with O=C1NC(c2ccccc2)=N[C@@]12CC[C@@H]1CN(CC3CCOCC3)C[C@@H]12, O=C1NC(c2ccccc2)=N[C@@]12CC[C@@H]1CN(Cc3ccccc3)C[C@@H]12 is lower in INHIBITION: 2.74% for the first, -21.3% for the second.

First: Cc1cc(CN(C2CC2)C(C)C(C)C)on1 (stereo not drawn)
Second: Cc1ccc(CN(Cc2cc(C)no2)C2CC2)cc1
The INHIBITION of the first is lower: -21.8% for the first, 53.2% for the second.

Going from COc1ccc(CN(Cc2cc(C)no2)C2CC2)cc1 to Cc1cc(CN(Cc2ccccc2)C2CC2)on1, the INHIBITION falls from 92.2% to 33.7%.

Compared with COc1ccc(CN(Cc2nc(C)no2)C2CCCCC2)cc1OC, Cc1noc(CN2C[C@@H]3CC[C@H]2CN(C2Cc4ccccc4C2)C3)n1 is higher in INHIBITION: 14.4% for the first, 30.9% for the second.

First: O=C(NCC1CC1)[C@@H]1CCO[C@@H]2CCN(Cc3ccc(F)cc3)C[C@H]21
Second: O=C(CO)N1C[C@@H]2CC[C@H]1CN(C1Cc3ccccc3C1)C2
The INHIBITION of the first is lower: -10.3% for the first, 25.4% for the second.

Going from Cc1cnn(CC2CCCN2C(=O)c2ccc3c(c2)nnn3C)c1 (stereo not drawn) to CN1CCc2c(C#N)c(NCc3cccnc3)n3cnnc3c2C1, the INHIBITION rises from 23.2% to 53.2%.

Going from C=Cc1cccc(CN2C[C@@H]3CC[C@H]2CN(Cc2c(C)noc2C)C3)c1 to Cc1cc(CN2C[C@@H]3CC[C@H]2CN(C2Cc4ccccc4C2)C3)on1, the INHIBITION rises from -19.2% to 64.5%.

Compared with CN1CCc2c(C#N)c(NCCN3CCOCC3)n3cnnc3c2C1, COCCNc1c(C#N)c2c(c3nncn13)CN(C)CC2 is lower in INHIBITION: 35% for the first, 32.5% for the second.

Compared with CN1CCc2c(C#N)c(NCc3ccccc3)n3cnnc3c2C1, CN1CCc2c(C#N)c(NCCc3ccccc3)n3cnnc3c2C1 is higher in INHIBITION: 24.2% for the first, 60.7% for the second.

Compared with CN1CCc2c(C#N)c(NCc3ccco3)n3cnnc3c2C1, CN1CCc2c(C#N)c(NCc3ccncc3)n3cnnc3c2C1 is lower in INHIBITION: 19.7% for the first, 10.1% for the second.

First: CC(C)CCNc1c(C#N)c2c(c3nncn13)CN(C)CC2
Second: CN1CCc2c(C#N)c(NCCCO)n3cnnc3c2C1
The INHIBITION of the first is higher: 60.7% for the first, 32.5% for the second.

Going from Cc1ncsc1CN1C[C@@H]2COC[C@]2(C(=O)NC(C)C)C1 to CN(C)C(=O)N1C[C@@H]2CC[C@H]1CN(C1Cc3ccccc3C1)C2, the INHIBITION falls from 18.6% to -57.9%.

Going from COCCN1CCCC12CCN(Cc1cncn1C)CC2 to COCCOCC(=O)N1C[C@@H]2CC[C@H]1CN(C1Cc3ccccc3C1)C2, the INHIBITION falls from 49.1% to -62.1%.

First: CCc1noc(CN2C[C@@H]3CC[C@H]2CN(C2Cc4ccccc4C2)C3)n1
Second: Cc1nnc(CN2C[C@@H]3CC[C@H]2CN(C2Cc4ccccc4C2)C3)o1
The INHIBITION of the first is lower: 12.8% for the first, 66.1% for the second.

Molecule CSCC(=O)N1C[C@@H]2CC[C@H]1CN(C1Cc3ccccc3C1)C2 has an INHIBITION of -69.3%.
